For 59 compounds, outcome and AC50 results are on record in PubChem BioAssay (NCATS).

The conditions of test [1]: Ebola virus entry assay, blue channel fluorescence.
For test [2] the following is noted: Ebola virus entry assay, green fluorescence channel.
The conditions of test [3]: Ebola virus entry assay, ratio channel readout.
The conditions of test [4]: Ebola virus entry assay, blue channel fluorescence. This is another data set of the same source.

SMILES strings stand for the structures. For some assays here: Results with a measured potency or affinity are listed apart. Activity calls are given as the source filed them. For most assays here, calls follow the shape of the full dose curve. Where a SMILES comes first, the peptide text is derived from it. Bridges are numbered along the chain shown (N, C = ends). [ ]: non-standard residue; d: D form. The star is where a group is joined. Dab(CH2SO3H) = N[C@@H](CCNCS(=O)(=O)O)C(=O)O; X1 = CC[C@@H](C)CCCCC(=O)*; Dab = NCC[C@H](N)C(=O)O

As to `COc1ccnc(CS(=O)c2nc3cc(OC(F)F)ccc3[nH]2)c1OC` (stereo unspecified), the compound was called inactive in test [1], in test [2] and in test [3].

Consider `C=CC1=C(C(=O)O)N2C(=O)[C@@H](NC(=O)/C(=N\O)c3csc(N)n3)[C@H]2SC1` (stereo in doubt), for which the compound was classed as inactive in test [1], in test [2] and in test [3].

Take `C#CCC(Cc1cnc2nc(N)nc(N)c2n1)c1ccc(C(=O)N[C@@H](CCC(=O)O)C(=O)O)cc1` (stereo partly specified): the compound was classed as inactive in test [1], in test [2] and in test [3].

In the case of `C=C1C(=C/C=C2\CCC[C@]3(C)[C@@H]([C@H](C)CCCC(C)(C)O)CC[C@@H]23)C[C@@H](O)C[C@@H]1O`, the compound was classed as inactive in test [1], in test [2] and in test [3].

`C=CC1=C(C(=O)O)N2C(=O)[C@@H](NC(=O)/C(=N/OCC(=O)O)c3csc(N)n3)[C@H]2SC1` (stereo in doubt): the compound was classed as inactive in test [1], in test [2] and in test [3].

For `O=C1Nc2ccc(Cl)cc2C(c2ccccc2)=NC1O` (stereo unspecified), the result in test [1], in test [2] and in test [3] was inactive.

Take `COC(=O)C(c1ccccc1)C1CCCCN1` (stereo unspecified): the outcome in test [1], in test [2] and in test [3] was inactive.

As to `C[C@@H]1O[C@@H]1P(=O)(O)O`, the compound was classed as inactive in test [1], in test [2] and in test [3].

Turning to `CC[C@@H](C)CCCCC(=O)N[C@@H](CCNCS(=O)(=O)O)C(=O)N[C@H](C(=O)N[C@@H](CCNCS(=O)(=O)O)C(=O)N[C@H]1CCNC(=O)[C@H]([C@@H](C)O)NC(=O)[C@H](CCNCS(=O)(=O)O)NC(=O)[C@H](CCNCS(=O)(=O)O)NC(=O)[C@H](CC(C)C)NC(=O)[C@@H](CC(C)C)NC(=O)[C@H](CCNCS(=O)(=O)O)NC1=O)[C@@H](C)O` (X1-[Dab(CH2SO3H)]T[Dab(CH2SO3H)][Dab][Dab(CH2SO3H)][dL]L[Dab(CH2SO3H)][Dab(CH2SO3H)]T; lactam 4-C), the call in test [1], in test [2] and in test [3] was inactive.

Turning to `CO[C@H]1C=CO[C@@]2(C)Oc3c(C)c(O)c4c(O)c(c5c(nc6cc(C)ccn65)c4c3C2=O)NC(=O)/C(C)=C\C=C[C@H](C)[C@H](O)[C@@H](C)[C@@H](O)[C@@H](C)[C@H](OC(C)=O)[C@@H]1C`, the compound was classed as inactive in test [1], in test [2] and in test [3].

For the compound `COc1ccc2c(c1)C13CCCC[C@@H]1C(C2)N(C)CC3` (stereo partly specified), the result in test [1], in test [2] and in test [3] was inactive.

As for `CC(C)CN(C[C@@H](OP(=O)(O)O)[C@H](Cc1ccccc1)NC(=O)O[C@H]1CCOC1)S(=O)(=O)c1ccc(N)cc1`, the compound was called inactive in test [1], in test [2] and in test [3].

Regarding `COc1cc(NS(C)(=O)=O)ccc1Nc1c2ccccc2nc2ccccc12`, the compound was called inactive in test [1], in test [2] and in test [3].

In the case of `OCC(S)CS` (stereo unspecified), the outcome in test [1], in test [2] and in test [3] was inactive.

In the case of `O=C(N[C@H](CO)[C@H](O)c1ccc([N+](=O)[O-])cc1)C(Cl)Cl`, the outcome in test [1], in test [2] and in test [3] was inactive.

For `C[N+]1(C)[C@@H]2CC(OC(=O)C(O)(c3cccs3)c3cccs3)C[C@H]1[C@@H]1O[C@@H]12` (stereo partly specified), the call in test [1], in test [2] and in test [3] was inactive.

Consider `CO[C@H]1C=CO[C@@]2(C)Oc3c(C)c(O)c4c(O)c(c(/C=N/N5CCN(C6CCCC6)CC5)c(O)c4c3C2=O)NC(=O)/C(C)=C\C=C[C@H](C)[C@H](O)[C@@H](C)[C@@H](O)[C@@H](C)[C@H](OC(C)=O)[C@@H]1C`, for which the outcome in test [1], in test [2] and in test [3] was inactive.

Regarding `NC(=O)N1c2ccccc2C=Cc2ccccc21`, the outcome in test [1], in test [2] and in test [3] was inactive.

Take `O=C(OC1C[C@@H]2CC3C[C@H](C1)N2CC3=O)c1c[nH]c2ccccc12` (stereo partly specified): the call in test [1], in test [2] and in test [3] was inactive.

As to `C[N+](C)(C)CC(O)CC(=O)[O-]` (stereo unspecified), the call in test [1], in test [2] and in test [3] was inactive.

On to `C=CC[C@@H]1C=C(C)C[C@H](C)C[C@H](OC)[C@H]2O[C@@](O)(C(=O)C(=O)N3CCCC[C@H]3C(=O)O[C@H](C(C)=C[C@@H]3CC[C@H](O)[C@H](OC)C3)[C@@H](C)[C@@H](O)CC1=O)[C@@H](C)C[C@@H]2OC`, for which the call in test [1], in test [2] and in test [3] was inactive.

For `C[C@]12CCC(=O)C=C1CC[C@H]1[C@@H]3CC[C@](O)(C(=O)CO)[C@@]3(C)C[C@H](O)[C@@]12F`, the result in test [1], in test [2] and in test [3] was inactive.

For the compound `Cc1nnc(C(C)C)n1C1C[C@H]2CC[C@@H](C1)N2CC[C@H](NC(=O)C1CCC(F)(F)CC1)c1ccccc1` (stereo partly specified), the outcome in test [1], in test [2] and in test [3] was inactive.

In the case of `C[N+]1(C)CCCC(OC(=O)C(O)(c2ccccc2)c2ccccc2)C1` (stereo unspecified), the call in test [1], in test [2] and in test [3] was inactive.

Consider `C[C@]12C=CC(=O)N[C@@H]1CC[C@@H]1[C@@H]2CC[C@]2(C)[C@@H](C(=O)Nc3cc(C(F)(F)F)ccc3C(F)(F)F)CC[C@@H]12`, for which the compound was classed as inactive in test [1], in test [2] and in test [3].

For `O=P(O)(O)C(Sc1ccc(Cl)cc1)P(=O)(O)O`, the outcome in test [1], in test [2] and in test [3] was inactive.

Consider `COc1cccc2c1C(=O)c1c(O)c3c(c(O)c1C2=O)C[C@@](O)(C(=O)CO)C[C@@H]3O[C@H]1C[C@H](N)[C@@H](O)[C@H](C)O1`, for which, in test [1], the AC50 is 7.94 µM (active). Besides, the compound was classed as inactive in test [2] and in test [3].

`CC(=O)O[C@H]1C(=O)[C@@]2(C)[C@H]([C@H](OC(=O)c3ccccc3)[C@]3(O)C[C@H](OC(=O)[C@H](O)[C@@H](NC(=O)c4ccccc4)c4ccccc4)C(C)=C1C3(C)C)[C@]1(OC(C)=O)CO[C@@H]1C[C@@H]2O`: the compound was classed as inactive in test [1], in test [2] and in test [3].

For `CO[C@H]1C[C@@H]2CC[C@@H](C)[C@@](O)(O2)C(=O)C(=O)N2CCCC[C@@H]2C(=O)O[C@H]([C@H](C)C[C@@H]2CC[C@H](OCCO)[C@H](OC)C2)CC(=O)[C@H](C)C=C(C)[C@@H](O)[C@@H](OC)C(=O)[C@H](C)C[C@H](C)C=CC=CC=C1C`, the call in test [1], in test [2] and in test [3] was inactive.

On to `CCCCC[C@H](O)/C=C/[C@@H]1[C@H]2C/C(=C/CCCC(=O)O)O[C@H]2C[C@H]1O`, for which the compound was called inactive in test [1], in test [2] and in test [3].

For `CN(C)CCc1c[nH]c2ccc(Cn3cncn3)cc12`, the outcome in test [1], in test [2] and in test [3] was inactive.

Regarding `Nc1ccn([C@@H]2O[C@H](CO)[C@@H](O)C2O)c(=O)n1` (stereo partly specified), the outcome in test [1], in test [2] and in test [3] was inactive.

For the compound `CN1C(=O)CC(=O)N(c2ccccc2)c2cc(Cl)ccc21`, the outcome in test [1], in test [2] and in test [3] was inactive.

Consider `C=C1[C@H](CO)[C@@H](O)C[C@@H]1n1cnc2c(=O)[nH]c(N)nc21`, for which the result in test [1], in test [2] and in test [3] was inactive.

For `NC(=O)CC[C@@H]1NC(=O)[C@H](Cc2ccccc2)NC(=O)[C@H](Cc2ccc(O)cc2)NC(=O)CCSSC[C@@H](C(=O)N2CCC[C@H]2C(=O)N[C@@H](CCCN=C(N)N)C(=O)NCC(N)=O)NC(=O)[C@H](CC(N)=O)NC1=O`, the compound was called inactive in test [1], in test [2] and in test [3].

With `CNC(C)[C@@H]1CC[C@@H](N)[C@@H](O[C@H]2[C@H](O)[C@@H](O[C@H]3OC[C@](C)(O)[C@H](NC)[C@H]3O)[C@H](N)C[C@@H]2N)O1` (stereo partly specified), the compound was called inactive in test [1], in test [2] and in test [3].

Consider `CN1C(C(=O)Nc2ccccn2)=C(O)c2ccccc2S1(=O)=O`, for which the compound was called inactive in test [1], in test [2], in test [3] and in test [4].

`NS(=O)(=O)c1cc(Cl)c(Cl)c(S(N)(=O)=O)c1`: the outcome in test [1], in test [2] and in test [3] was inactive.

As for `CCS(=O)(=O)CCn1c([N+](=O)[O-])cnc1C`, the compound was called inactive in test [1], in test [2], in test [3] and in test [4].

Take `CCCCC(C)(O)C/C=C/[C@H]1[C@H](O)CC(=O)[C@@H]1CCCCCCC(=O)OC` (stereo partly specified): the call in test [1], in test [2] and in test [3] was inactive.

Take `Clc1ccc2nsnc2c1NC1=NCCN1`: the outcome in test [1], in test [2], in test [3] and in test [4] was inactive.

In the case of `CO[C@H]1C=CO[C@@]2(C)Oc3c(C)c(O)c4c(O)c(c5c(c4c3C2=O)=NC2(CCN(CC(C)C)CC2)N=5)NC(=O)/C(C)=C\C=C/[C@H](C)[C@H](O)[C@@H](C)[C@@H](O)[C@@H](C)[C@H](OC(C)=O)[C@@H]1C`, the result in test [1], in test [2] and in test [3] was inactive.

For `C=CCN1C[C@H](C(=O)N(CCCN(C)C)C(=O)NCC)C[C@@H]2c3cccc4[nH]cc(c34)C[C@H]21`, the outcome in test [1], in test [2], in test [3] and in test [4] was inactive.

As for `S=c1nc[nH]c2nc[nH]c12`, the compound was called inactive in test [1], in test [2] and in test [3].

`CCN(CC)C(=O)[C@]1(c2ccccc2)C[C@@H]1CN`: the outcome in test [1], in test [2] and in test [3] was inactive.

In the case of `C=C[C@H]1CN2CC[C@H]1C[C@H]2[C@H](O)c1ccnc2ccc(OC)cc12`, the result in test [1], in test [2] and in test [3] was inactive. Further, the AC50 in test [4] was 25.1 µM (active).

On to `CCOC(=O)C1=C(COCCN)NC(C)=C(C(=O)OC)C1c1ccccc1Cl` (stereo unspecified), for which the outcome in test [1], in test [2] and in test [3] was inactive.

Take `Nc1nc(Cl)nc2c1ncn2[C@H]1C[C@H](O)[C@@H](CO)O1`: the call in test [1], in test [2] and in test [3] was inactive.

For the compound `NC(=O)c1cnccn1`, the result in test [1], in test [2], in test [3] and in test [4] was inactive.

For `C=CCC1([C@H](C)CCC)C(=O)NC(=O)NC1=O`, the compound was classed as inactive in test [1], in test [2], in test [3] and in test [4].

On to `N#Cc1ccc2c(c1)N(CCCN1CCC(O)CC1)c1ccccc1S2`, for which the result in test [1] and in test [2] was inactive. In addition, the AC50 in test [3] was 22.4 µM (active).

Take `Nc1ncn([C@H]2C[C@H](O)[C@@H](CO)O2)c(=O)n1`: the call in test [1], in test [2], in test [3] and in test [4] was inactive.

Regarding `Nc1ccc(S(=O)(=O)c2ccc(N)cc2)cc1`, the compound was called inactive in test [1], in test [2], in test [3] and in test [4].

For the compound `NCCCCCC(=O)O`, the call in test [1], in test [2], in test [3] and in test [4] was inactive.

`CN1C(CSCC(F)(F)F)Nc2cc(Cl)c(S(N)(=O)=O)cc2S1(=O)=O` (stereo unspecified): the outcome in test [1], in test [2], in test [3] and in test [4] was inactive.

Regarding `OCCOCCN1CCN(C2=Nc3ccccc3Sc3ccccc32)CC1`, the compound was called inactive in test [1], in test [2], in test [3] and in test [4].

Regarding `C#CCN[C@@H]1CCc2ccccc21`, the outcome in test [1], in test [2], in test [3] and in test [4] was inactive.

In the case of `CNCCCC12CCC(c3ccccc31)c1ccccc12`, the AC50 in test [1] is 3.16 µM (active); in test [3] it was 3.17 µM (active); in test [4] it was 3.55 µM (active). Besides, the compound was classed as inactive in test [2].

For `NC(=O)[C@@H]1CCCN1C(=O)[C@H](Cc1cnc[nH]1)NC(=O)[C@@H]1CCC(=O)N1`, the result in test [1], in test [2] and in test [3] was inactive.
